Assay results reported in PubChem BioAssay (NCATS).
Results filed as inconclusive are left out. The source made the active and inactive calls. Calls come from the whole dose curve; as a rule, active = well fitted curve in the direction sought with a large enough effect; inconclusive = small, poorly fitted or top-dose-only effect, or another doubt; inactive = no such curve, though single readings can be large; an effect the other way counts as inactive or inconclusive.

Legend:
[1] = qHTS of pediatric cancer cell lines to identify multiple opportunities for drug repurposing: Primary screen for BT-12 cells (AID 1347101); note: nearly all actives have a fitted effect of over 25% in size; note: potency is the fitted concentration of half-maximal effect
Method in brief: (§1)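 Cells (500-1,000/well) rested 5 h, then received compounds for 48 h; metabolically active cells were measured by CellTiter-Glo luminescence. Final concentrations spanned up to 46 µM (MIPE, 11-point) or 0.59 nM-46 µM (NPC, 8-point) in primary screens, 11-point in follow-ups.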

[2] = qHTS of pediatric cancer cell lines to identify multiple opportunities for drug repurposing: Primary screen for Rh18 cells (AID 1347102); note: nearly all actives have a fitted effect of over 65% in size; note: potency is the fitted concentration of half-maximal effect
Method in brief: (§2)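 Cells (500-1,000/well) in growth media were settled 5 h at 37 degrees C, then given compounds for 48 h. Viability was read as CellTiter-Glo luminescence. Primary runs used MIPE at 11 points (0.78 nM-46 µM) and NPC at 8 points (0.59 nM-46 µM); follow-ups used 11 points.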

[3] = qHTS of pediatric cancer cell lines to identify multiple opportunities for drug repurposing: Primary screen for RD cells (AID 1347104); note: nearly all actives have a fitted effect of over 55% in size
Method in brief: (§3)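 Following a 5-hour attachment period, cells at 500-1,000/well received compounds and were cultured for 48 hours. CellTiter-Glo was added and luminescence read to estimate viable, metabolically active cells.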

[4] = qHTS of pediatric cancer cell lines to identify multiple opportunities for drug repurposing: Primary screen for MG 63 (6-TG R) cells (AID 1347105); note: nearly all actives have a fitted effect of over 50% in size
Method in brief: as §3

[5] = qHTS of pediatric cancer cell lines to identify multiple opportunities for drug repurposing: Primary screen for control Hh wild type fibroblast cells (AID 1347106);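 note: a drop in luminescence marks cytotoxicity and a rise apparent proliferation; nearly all actives have a fitted effect of over 55% in size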
Method in brief: as §2

[6] = qHTS of pediatric cancer cell lines to identify multiple opportunities for drug repurposing: Primary screen for Rh30 cells (AID 1347107); note: nearly all actives have a fitted effect of over 75% in size
Method in brief: as §2

[7] = qHTS of pediatric cancer cell lines to identify multiple opportunities for drug repurposing: Primary screen for OHS-50 cells (AID 1347103); note: nearly all actives have a fitted effect of over 40% in size; note: potency is the fitted concentration of half-maximal effect
Method in brief: as §1

[8] = qHTS of pediatric cancer cell lines to identify multiple opportunities for drug repurposing: Primary screen for Rh41 cells (AID 1347108);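 note: luminescence drop marks cytotoxic hits; nearly all actives have a fitted effect of over 70% in size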
Method in brief: as §3

[9] = qHTS of pediatric cancer cell lines to identify multiple opportunities for drug repurposing: Confirmatory screen for A673 cells (AID 1347110);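 note: potency is the fitted concentration of half-maximal effect; cells exposed to compound for 48 h before the viability read; nearly all actives have a fitted effect of over 65% in size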
Method in brief: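 qHTS titration format: primary MIPE 0.78 nM-46 µM (11 pts), NPC 0.59 nM-46 µM; confirmation 11 pts. 48 h, CTG luminescence.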

[10] = qHTS of pediatric cancer cell lines to identify multiple opportunities for drug repurposing: Confirmatory screen for SK-N-MC cells (AID 1347111);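 note: potency is the fitted concentration of half-maximal effect; cells exposed to compound for 48 h before the readout; nearly all actives have a fitted effect of over 70% in size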
Method in brief: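 Metabolically active cells were quantified by ATP-dependent luminescence (CellTiter-Glo, 15 min at room temperature) following 48 h treatment. Cells had been plated at 500-1,000 per well and settled for 5 h beforehand.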

[11] = qHTS of pediatric cancer cell lines to identify multiple opportunities for drug repurposing: Confirmatory screen for LAN-5 cells (AID 1347113); note: nearly all actives have a fitted effect of over 65% in size; note: potency is the fitted concentration of half-maximal effect
Method in brief: as §2

[12] = qHTS of pediatric cancer cell lines to identify multiple opportunities for drug repurposing: Confirmatory screen for NB-EBc1 cells (AID 1347115);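 note: cells exposed to compound for 48 h before the viability read; nearly all actives have a fitted effect of over 45% in size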; note: potency is the fitted concentration of half-maximal effect
Method in brief: as §2

[13] = qHTS of pediatric cancer cell lines to identify multiple opportunities for drug repurposing: Confirmatory screen for TC32 cells (AID 1347118);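 note: potency is the fitted concentration of half-maximal effect; cells exposed to compound for 48 h before the read; nearly all actives have a fitted effect of over 65% in size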
Method in brief: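 Measured quantity: luminescence from CellTiter-Glo, reflecting metabolically active TC32 cells following 48 h of compound. Curves came straight from multi-point titrations, with 8 or 11 points in primary and 11 in confirmatory screening.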

[14] = qHTS of pediatric cancer cell lines to identify multiple opportunities for drug repurposing: Confirmatory screen for MG 63 (6-TG R) cells (AID 1347119); note: nearly all actives have a fitted effect of over 55% in size; note: potency is the fitted concentration of half-maximal effect
Method in brief: as §2

[15] = qHTS of pediatric cancer cell lines to identify multiple opportunities for drug repurposing: Confirmatory screen for control Hh wild type fibroblast cells (AID 1347121); note: nearly all actives have a fitted effect of over 70% in size
Method in brief: as §2

[16] = qHTS of pediatric cancer cell lines to identify multiple opportunities for drug repurposing: Confirmatory screen for DAOY cells (AID 1347114); note: nearly all actives have a fitted effect of over 65% in size; note: potency is the fitted concentration of half-maximal effect
Method in brief: (§4)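 Viability measured as metabolically active cells via CellTiter-Glo luminescence following 48 hours of compound exposure, 11-point dilutions in confirmatory testing. 500-1,000 cells/well plated 5 hours before dosing; controls were DMSO and 2.3 µM bortezomib.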

[17] = qHTS of pediatric cancer cell lines to identify multiple opportunities for drug repurposing: Confirmatory screen for SJ-GBM2 cells (AID 1347116); note: nearly all actives have a fitted effect of over 60% in size; note: potency is the fitted concentration of half-maximal effect
Method in brief: as §4

[18] = qHTS of pediatric cancer cell lines to identify multiple opportunities for drug repurposing: Confirmatory screen for NB1643 cells (AID 1347109); note: nearly all actives have a fitted effect of over 45% in size; note: potency is the fitted concentration of half-maximal effect
Method in brief: as §2

[19] = qHTS of pediatric cancer cell lines to identify multiple opportunities for drug repurposing: Confirmatory screen for BT-12 cells (AID 1347112); note: nearly all actives have a fitted effect of over 55% in size; note: potency is the fitted concentration of half-maximal effect
Method in brief: as §2

[20] = qHTS of pediatric cancer cell lines to identify multiple opportunities for drug repurposing: Confirmatory screen for BT-37 cells (AID 1347117); details: BT-37 pediatric cancer cells, viability; activity change, negative = cytotoxic: at 45.9 µM (top of the series); note: nearly all actives have a fitted effect of over 55% in size; note: potency is the fitted concentration of half-maximal effect
Method in brief: as §2

Measured: Potency

CCCc1nc(C(C)(C)O)c(C(=O)O)n1Cc1ccc(-c2ccccc2-c2nn[nH]n2)cc1
inactive: [1] | [2] | [3] | [4] | [5] | [6]

C[C@H](NC(=O)[C@@H](O)c1cc(F)cc(F)c1)C(=O)N[C@@H]1C(=O)N(C)c2ccccc2-c2ccccc21
inactive: [1] | [2] | [7] | [5]

Cc1onc(-c2ccccc2)c1C(=O)N[C@@H]1C(=O)N2[C@@H](C(=O)O)C(C)(C)S[C@@H]12
inactive: [1] | [2] | [7] | [4] | [5] | [6]

C=C[C@@H]1CN2CCC1C[C@H]2[C@H](O)c1ccnc2ccc(OC)cc12 (some centres undefined)
inactive: [1] | [2] | [3] | [4] | [5] | [6] | [8]

C#C[C@]1(O)CC[C@@H]2[C@@H]3CCC4=CC(=O)CC[C@@H]4[C@H]3CC[C@@]21CC
inactive: [1] | [2] | [3] | [4] | [5]

CCOC(=O)C1=C(C)NC(=S)NC1c1cccc(O)c1 (centres undefined)
active: [1] 137 nM | [7] 96.8 nM | [9] 11700 nM | [10] 5220 nM | [13] 3690 nM
inactive: [2] | [6] | [11] | [12] | [14] | [15]

CCOC(=O)[C@@H](N)Cc1ccc(-c2cc(O[C@H](c3ccc(Cl)cc3-n3ccc(C)n3)C(F)(F)F)nc(N)n2)cc1
active: [1] 30600 nM | [2] 23500 nM | [7] 24300 nM | [10] 32900 nM | [11] 23300 nM | [13] 23300 nM
inactive: [5] | [16] | [17] | [15]

COC(=O)[C@H](CCCN=C(N)N)NS(=O)(=O)c1ccc(C)cc1
inactive: [1] | [2] | [3] | [4] | [5] | [6] | [8]

COc1cc(OC)c(NC(=O)Nc2cc(C)on2)cc1Cl
inactive: [1] | [2] | [3] | [4] | [5]

CN(C)CC[C@H](c1ccc(Cl)cc1)c1ccccn1
inactive: [1] | [2] | [7] | [4] | [5] | [6]

CC[C@@]1([C@@H]2O[C@@H]([C@H]3O[C@@](O)(CO)[C@H](C)C[C@H]3C)C[C@H]2C)CC[C@H]([C@]2(C)CC[C@]3(C[C@H](O)[C@@H](C)[C@@H]([C@@H](C)[C@@H](OC)[C@H](C)C(=O)O)O3)O2)O1
inactive: [2]
active: [1] 106 nM | [7] 188 nM | [18] 362 nM | [9] 1020 nM | [10] 229 nM | [19] 1150 nM | [11] 362 nM | [16] 3230 nM | [12] 1620 nM | [17] 1150 nM | [20] 204 nM | [13] 288 nM | [14] 512 nM

COc1ccc(S(=O)(=O)Nc2cccnc2Nc2ccc(O)cc2)cc1
inactive: [2] | [15]
active: [1] 432 nM | [7] 306 nM | [18] 522 nM | [9] 928 nM | [10] 2610 nM | [19] 3290 nM | [11] 1650 nM | [16] 369 nM | [12] 2330 nM | [20] 1310 nM | [13] 737 nM | [14] 465 nM

CCCCCCCCCCCCc1ccc(S(=O)(=O)Nc2nncs2)cc1
inactive: [1] | [2] | [3] | [4] | [5] | [6]

Nc1nc2c(c(=O)[nH]1)N(C=O)[C@H](CNc1ccc(C(=O)N[C@@H](CCC(=O)O)C(=O)O)cc1)CN2
active: [1] 10900 nM | [7] 27300 nM | [10] 10400 nM | [13] 10400 nM
not listed: [3] | [9] | [15]
inactive: all other assays above

NC1=N[C@H]2[C@H](CS[C@H]2CCCCC(=O)O)N1
inactive: [1] | [2] | [3] | [4] | [5] | [8]

CCC[C@H]1C[C@H](C(=O)N[C@@H]([C@@H]2O[C@@H](SC)[C@@H](O)[C@@H](O)[C@@H]2O)[C@H](C)Cl)N(C)C1
inactive: [1] | [2] | [3] | [4] | [5] | [6] | [8]

Cc1cc(-c2nnc3n2CCCCC3)c(C)n1-c1ccccc1
inactive: [1] | [2] | [3] | [4] | [5] | [8]

CC1(C)CC(O)CC(C)(C)N1[O]
inactive: [1] | [2] | [3] | [4] | [5] | [6] | [8]
